# Experimental data from PubChem BioAssay AID1963316 (National Center for Advancing Translational Sciences (NCATS), 2024).
# Records with an inconclusive call do not appear. Calls of active or inactive are those of the source. Calls follow the shape of the full dose curve.
# Target: Tyrosine-protein kinase ABL1 (Homo sapiens) (UniProt P00519)
# Experiment: ABL1 kinase (ABL1-N-HiBiT) SDR gain of signal screen - plus ATP
# Conditions: purified ABL1-N-HiBiT enzyme, HiBiT luminescence with 50 uM ATP, 30 min; series mostly up to 57.5 µM; signal gain, positive = increase: at the top concentration
# Description: National Center for Advancing Translational Sciences (NCATS),
# National Institute of Health (NIH), Maryland
# Discovery and optimization of novel protein-binding ligands underlies many of the methods and applications of biology, drug discovery, clinical diagnostics, and environmental toxicology. Assays for detecting the interaction of, for example, a molecule with a macromolecular target also referred to here as the target of interest (TOI) is dependent on a compatible output technology. Depending on the nature and knowledge surrounding the TOI, whether a receptor, enzyme, regulatory subunit or scaffold, or a sequence-defined nucleic acid folded into a complex tertiary structure, assay strategies can vary widely.
# Here we exploit ligand-biased changes in the structural dynamics of the target protein to control reporter alpha complementation allowing a non-competitive, non-functional, non-separation measure of ligand-target interaction.
# Secondly, we show the specificity and sensitivity of the SDR for the Abelson tyrosine kinase (ABL1) compared to the serine/threonine protein kinase A, using an enriched chemical library of 128 compounds selected, in part, for activity annotated with ABL1 kinase activity using the Pharos database (3).
# (1) A. S. Dixon et al., NanoLuc Complementation Reporter Optimized for Accurate Measurement of Protein Interactions in Cells. ACS Chem Biol 11, 400-408 (2016).
# Chemistry & Biology, 19, 1060 - 1072 (2012).
# (3) K. J. Kelleher et al., Pharos 2023: an integrated resource for the understudied human proteome. Nucleic Acids Res 51, D1405-D1416 (2023).
# PROTOCOL TABLE (as described by Inglese J, Shamu CE and Guy RK. 2007)
# SEQUENCE No. (e.g., 1, 2, 3, etc.); […] (e.g., C. elegans, Compounds, Incubation, Read, etc.); VALUE and DESCRIPTION.
# 1. Reagent. Dispense 4 uL ABL1-N-HiBiT enzyme per well at a final enzyme concentration of 10 nM in buffer with 50 uM ATP (SDR assay) into columns 2-48 of four replicate Greiner 1536-well white, solid bottom high base, medium plates per assay. Dispense respective buffer without enzyme at 4 uL/well in column 1 of assay plates using BioRaptr 2.
# 2. Compounds. Library compounds added at 23 nL/well by pin transfer. DMSO neutral control and imatinib positive control added at 25 nL/well, transfer by Mosquito dispenser.
# 3. Incubation. Incubate enzyme and compounds at room temperature for 30 min, protected from light.
# 4. Reagent. (SDR assay) Add 3 uL/well of Nano-Glo HiBiT reagent (Promega) to assay plates with ATP.
# 5. Incubation. (SDR assay) Incubate enzyme solution and HiBiT reagent at room temperature for 10 min, protect from light.
# 6. Detector. (SDR assay) Luminescence measured using CCD-based camera (ViewLux) with settings as follows: Exposure, 1 sec; Gain, High; Speed, Slow; Binning, 2X.
# Inglese J, Shamu CE and Guy RK, Reporting data from high throughput screening of small molecule libraries, Nature Chemical Biology, 2007, 3(8): 438-441. doi.org/10.1038/nchembio0807-438.
# Sequence of Tyrosine-protein kinase ABL1 (Homo sapiens) (P00519 whole entry, looked up): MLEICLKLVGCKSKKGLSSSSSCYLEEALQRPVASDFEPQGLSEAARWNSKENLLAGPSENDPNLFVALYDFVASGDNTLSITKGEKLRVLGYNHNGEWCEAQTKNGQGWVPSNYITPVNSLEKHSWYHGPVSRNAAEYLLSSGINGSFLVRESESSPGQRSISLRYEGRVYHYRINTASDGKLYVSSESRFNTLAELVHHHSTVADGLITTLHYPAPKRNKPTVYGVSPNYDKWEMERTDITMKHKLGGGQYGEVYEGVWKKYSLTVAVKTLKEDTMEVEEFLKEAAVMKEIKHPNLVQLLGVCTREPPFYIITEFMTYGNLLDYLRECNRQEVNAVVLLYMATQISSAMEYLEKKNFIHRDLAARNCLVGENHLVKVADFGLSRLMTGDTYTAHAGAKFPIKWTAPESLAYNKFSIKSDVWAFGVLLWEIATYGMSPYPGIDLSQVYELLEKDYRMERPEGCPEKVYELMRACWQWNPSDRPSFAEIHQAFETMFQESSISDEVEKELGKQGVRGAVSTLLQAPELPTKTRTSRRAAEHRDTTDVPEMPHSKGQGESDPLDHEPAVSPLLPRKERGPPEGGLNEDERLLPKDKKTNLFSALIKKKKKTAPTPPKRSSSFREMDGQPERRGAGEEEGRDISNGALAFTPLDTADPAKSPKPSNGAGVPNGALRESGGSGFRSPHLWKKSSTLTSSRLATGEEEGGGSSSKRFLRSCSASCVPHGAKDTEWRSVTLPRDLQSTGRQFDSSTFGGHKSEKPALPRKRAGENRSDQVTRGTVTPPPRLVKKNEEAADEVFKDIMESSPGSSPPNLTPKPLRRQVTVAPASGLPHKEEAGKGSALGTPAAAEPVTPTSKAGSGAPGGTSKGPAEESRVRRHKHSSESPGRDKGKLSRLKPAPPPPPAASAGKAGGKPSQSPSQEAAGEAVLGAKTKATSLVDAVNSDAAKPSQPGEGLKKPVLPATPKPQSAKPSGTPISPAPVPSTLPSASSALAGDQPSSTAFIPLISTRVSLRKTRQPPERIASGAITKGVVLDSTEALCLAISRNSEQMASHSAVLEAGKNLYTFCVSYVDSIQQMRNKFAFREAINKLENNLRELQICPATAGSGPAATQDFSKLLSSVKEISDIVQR
row,Compound,"signal gain, positive = increase"
1,C/C(O)=C(\C#N)C(=O)Nc1cc(Br)ccc1Br,-66.9% (inactive)
2,O=[N+]([O-])O[C@H]1CO[C@H]2[C@@H]1OC[C@H]2O[N+](=O)[O-],2.28% (inactive)
3,N#Cc1cn([C@@H]2O[C@H](CO)[C@H](O)[C@@H]2O)c2ncnc(N)c12,16.4% (inactive)
4,CCNC(=O)C[C@@H]1N=C(c2ccc(Cl)cc2)c2cc(OC)ccc2-n2c(C)nnc21,-4.29% (inactive)
5,Cc1[nH]nc2ccc(-c3cncc(OC[C@@H](N)Cc4c[nH]c5ccccc45)c3)cc12,-0.858% (inactive)
6,O=C(NCCCNc1nc(Nc2ccc(N3CCOCC3)cc2)ncc1C1CC1)C1CCC1,8.48% (inactive)
